Among the data in PubChem BioAssay AID463190 (Sanford-Burnham Center for Chemical Genomics, 2010) are inhibition values, retold here.

Each structure is given as a SMILES string. Hit rate of the full screen: of about 330,000 compounds, about 7,300 (2.2%) were called active. The full list was thinned out, with actives kept by preference. Values without a mark were called inactive.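 Rule for the calls: active = inhibition of at least 40%; inactive = the rest.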

The test in a line: growth inhibition of tim10-1 ts yeast – luminescence, uHTS, primary screen (AID 463190).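 Note: mutant grown at 25 °C; 0% = DMSO wells with yeast and 100% = wells holding no yeast.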 The settings on record: S. cerevisiae tim10-1 ts strain growth, BacTiter-Glo, 24 h; at 20 µM; active compounds read high.
Broadly, the inhibition is the change of the read-out against control, counted positive when it falls. On to `CCN(CC)C(=O)c1sc2nc(-c3ccccc3)ccc2c1N`, for which the inhibition is 21%.

Take `Cc1cc(C)c(NC(=O)c2oc3ccccc3c2COc2ccccc2)c(C)c1`: the inhibition is 17%. For `COc1ccc(CCNc2cc(C)nc3c(-c4ccc(Cl)cc4)c(C)nn23)cc1OC`, the inhibition is 43.9% (active). Turning to `S=C(NCc1ccc(Cl)cc1)NC12CC3CC(CC(C3)C1)C2`, the inhibition is 51.4% (active).

For `C=CCNc1nc(N)c(C(=C(C#N)C#N)c2ccccc2)s1`, the inhibition was 32%. With `O=S1(=O)CCO[C@H]2Cc3ccccc3[C@H]2N1Cc1ccccc1`, the inhibition was 10%. On to `CNC(=O)N1c2ccccc2C=Cc2ccccc21`, for which the inhibition was -1.34%. Turning to `O=C(Cc1ccccc1)Nc1c(C(=O)N2CCCCCC2)cnn1-c1ccccc1`, the inhibition is 29.5%. In the case of `O=C(CN1C(=O)c2ccccc2S1(=O)=O)NC1CCCCC1`, the inhibition was 7.88%. Consider `Cc1ccc(S(=O)(=O)N(C)C)cc1NC(=O)c1ccc(-n2cncn2)c([N+](=O)[O-])c1`, for which the inhibition was -0.831%. Under `COc1ccc(N(C)C(=O)C2CCN(S(=O)(=O)c3cccc4nsnc34)CC2)cc1` stands 6.33%; under `O=C(Oc1c(-c2ccco2)oc2ccccc2c1=O)c1cccnc1`, 45.4% (active); under `Cc1ccc(-n2[nH]c(C)c(/C=N/NC(=O)c3cccc([N+](=O)[O-])c3)c2=O)cc1C`, 6.18%. `COc1ccc(C(C)=O)cc1COc1ccc(Cl)c(C)c1`: the inhibition is 3.35%. As to `O=C(C1CCCO1)N(c1ccc(F)cc1)C1C=CS(=O)(=O)C1` (stereo not given), the inhibition was 5.92%. Turning to `O=C(c1cc(COc2cccc(C(F)(F)F)c2)on1)N1CCSCC1`, the inhibition was 26.2%. `CNC(=O)c1[nH]cnc1C(=O)N[C@@H](CC(C)C)C(=O)OCc1ccccc1`: the inhibition is 18.1%.

On to `N#CCOc1ccc(C2=NO[C@@H]3[C@@H]4C[C@@H]([C@H]5C(=O)N(c6ccc7c(c6)OCO7)C(=O)[C@@H]45)[C@H]23)cc1`, for which the inhibition was 18.3%. Consider `Cc1cnc(C(=O)Oc2cccc(Cl)c2Cl)cn1`, for which the inhibition is -10.1%. For `O=C(CCCN=C1NS(=O)(=O)c2ccccc21)OCC(=O)c1ccc(F)c(F)c1`, the inhibition was 11.8%. As for `O=C(CSC(=S)N1CCOCC1)c1cc(Br)cc(Br)c1O`, the inhibition was 50.1% (active).

Turning to `O=C(NC1CCCC1)C(=O)c1c[nH]c2ccccc12`, the inhibition is -16.2%.

For the molecule `CCC(NC(=O)c1ccccc1NC(=O)c1ccccc1)C(=O)NNC(=O)CSc1nc2ccccc2o1` (stereo not given), the inhibition is 11%.

As for `COC(=O)c1cc(S(=O)(=O)N2CCN(c3cc(C)ccc3C)CC2)c[nH]1`, the inhibition was 41.6% (active). On to `COc1ccc(C(=O)OCC(=O)c2cc(C)n(CC3CCCO3)c2C)cc1[N+](=O)[O-]` (stereo not given), for which the inhibition is 44.5% (active). On to `C#CCOCCOCCOCCNc1nc(N2CCN(C(=O)[C@H](CO)n3cc([C@@H](N)C(C)C)nn3)CC2)nc(N2CCN(C(=O)[C@H](CCC(=O)O)n3cc([C@@H](N)[C@H](C)CC)nn3)CC2)n1`, for which the inhibition was 9.15%. With `CCN(CC)c1ccc(C(=O)N/N=C(\C)c2cccc(OC)c2)cc1` the figure was -18.4%; with `O=C(/C=C/Sc1ncn[nH]1)c1ccc(Cl)cc1`, 61.4% (active); with `COc1ccc(-c2cnc(SCCNC(=O)c3ccc4c(c3)OCO4)[nH]2)cc1`, -13.2%. Consider `CCc1cccc2c(C=C(C#N)C#N)cn(CC(=O)N3CCCCC3)c12`, for which the inhibition was 18%. Consider `S=c1[nH]c2ccccc2c2ccccc12`, for which the inhibition was 40.1% (active). Turning to `CN(Cc1cccs1)C(=O)Cc1c[nH]c2ccccc12`, the inhibition was 14.6%. Consider `O=C(CN(C(=O)c1csnn1)c1cccc(Cl)c1)NC1CCCC1`, for which the inhibition was 17.6%. In the case of `O=C1C(Cc2ccc(O)cc2)NC(=S)N1Cc1ccccc1` (stereo not given), the inhibition was -2.4%. Consider `CCOC(=O)c1c(CN(C)C)n(-c2ccccc2)c2cc(Br)c(O)cc12`, for which the inhibition is 10.1%.

Take `COc1ccc(CS(=O)/C(Cl)=C(/Cl)C(=O)Nc2ccc(OC)nc2)cc1` (stereo not given): the inhibition is 41% (active).

Consider `CCc1ccc(OCC(=O)NCC(c2ccc(Cl)cc2)N2CCCCC2)cc1` (stereo not given), for which the inhibition was 34.1%.

Consider `O=C(/C=C/c1ccccc1)c1ccccc1O`, for which the inhibition is 48.7% (active). For `CN(C(=O)COC(=O)CNC(=O)C12CC3CC(CC(C3)C1)C2)c1ccccc1`, the inhibition is 4.63%. With `O=C(Cc1c(F)cccc1Cl)Nc1ncc([N+](=O)[O-])s1`, the inhibition was 32.8%. Turning to `CCN(CC)S(=O)(=O)c1ccc(N2CCCC2)c(NC(=O)c2ccc([N+](=O)[O-])o2)c1`, the inhibition is 31.3%. Turning to `Oc1ccccc1CN1CCN(C(c2ccccc2)c2ccccc2)CC1`, the inhibition is 24.4%. With `Cc1oc(CC(C)C)c(CN2CCCC2)c1C(=O)O` the figure was 3.08%; with `CSc1nnc2ccc(-c3ccc(C)cc3)nn12`, 45.7% (active); with `COc1ccc(Cc2nnc(SCC(=O)Nc3ccc(C)c(C)c3)o2)cc1OC`, 7.89%. For the molecule `Cc1cccc(OCC(=O)Nc2ccc(NC(=O)c3ccco3)c(C)c2)c1`, the inhibition is 1.89%. Under `COc1ccc2nc(Nc3nc4cc5c(cc4s3)OCCO5)sc2c1` stands 47.7% (active); under `CC12CN(NC(=O)c3ccc(Cl)cc3)C3(C#N)CC1CCC23C` (stereo not given), 36.5%. Under `Cc1ccc(S(=O)(=O)/N=C(/Nc2ccccn2)c2ccc(Cl)cc2)cc1` stands 19.5%. As to `NS(=O)(=O)c1ccc(CCNC(=O)c2nc(CS(=O)(=O)c3ccc(Cl)cc3)no2)cc1`, the inhibition is -1.2%. Turning to `COc1ccccc1N1CCN(C(=O)c2cc3c(-c4ccc(Cl)cc4)nn(C)c3s2)CC1`, the inhibition is 15.4%. Under `O=C(CCCC(=O)N1CCN(c2cccc(Cl)c2)CC1)c1ccccc1` stands 29.5%; under `CCCc1cc(=O)[nH]c(SCC(=O)Nc2sc3c(c2C#N)CCCC3)n1`, 6.17%; under `Cc1cc(C)cc(OCC(=O)NCc2cc(C)nc3ccccc23)c1`, 20.5%. Under `COC(=O)c1c(C(=O)OC)c(-c2cccc(C)c2)n2c1CS(=O)C2` (stereo not given) stands 10.8%; under `O=[N+]([O-])c1ccc2c(c1)Nc1nc3ccccc3nc1N2`, 60.5% (active); under `O=C(CN1CCCC1)Nc1sc2c(c1C(=O)Nc1ccccc1)CCCC2`, 2.11%.

Regarding `O=S(=O)(Nc1ccc(Oc2ncccn2)c(Cl)c1)c1ccc(F)cc1`, the inhibition is 15.3%. Under `COc1ccccc1/C=C/C1=NC(=C\N(C)C)/C(=O)O1` stands 21%; under `CC(=NCc1ccco1)c1c(C(F)(F)F)[nH]n(-c2nc3ccccc3s2)c1=O`, 75.2% (active).
